FBPA coupling cs: qHTS Assay for Inhibitors of Fructose-1,6-bisphosphate Aldolase from Giardia Lamblia: Coupling assay counterscreen; activity change, negative = inhibition, % at 58.2 µM, hits read low; coupling enzyme system counterscreen, AmpLite Red fluorescence; actives 0.67% (n = 290,000); in the data active means activity change below about -30%
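Final compound at 57.5 uM, incubated 10 min at RT with coupling enzyme reagent (glyceraldehyde-3-phosphate), then 20 min with substrate and AmpLite Red detection. Fluorescence read at 525/598 nm; tests interference with the coupling assay, not aldolase inhibition.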
Gal4-VP16 FLuc: VP16 counterscreen qHTS for inhibitors of ROR gamma transcriptional activity; actives 3.5% (n = 310,000); Potency, µM (titrated, usually from 53.6 µM), usual class: inhibitors; Drosophila S2 Gal4-VP16 UAS-luciferase, luminescence, 20 h; AID 2546, 2010;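 further: Gal4-VP16 expression switched on by copper sulfate through the metallothionein promoter; nearly all actives have a fitted effect of over 50% in size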
RORgamma inh: qHTS for inhibitors of ROR gamma transcriptional activity; Nuclear receptor ROR-gamma (Mus musculus), P51450; Drosophila S2 Gal4-RORgamma UAS-luciferase reporter, 20 h; Potency, µM (series often up to 53.6 µM), actives largely listed as inhibitors; actives 5.4% (n = 310,000); AID 2551, 2010; further: nearly all actives have a fitted effect of over 60% in size
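Read-out: Photinus luciferase luminescence; inhibitors lower reporter signal. Insect Schneider cells with Gal4-ROR gamma fusion under metallothionein promoter, UAS reporter; 700 uM final copper sulfate induction, 20 hr, ambient temperature.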
rTrxR1 inhibitor: qHTS Assay for Inhibitors of Mammalian Selenoprotein Thioredoxin Reductase 1 (TrxR1): qHTS; actives 1% (n = 390,000); recombinant rTrxR1, NADPH fluorescence consumption, selenite substrate; Potency, µM (highest dose often 114 µM), usual class: inhibitors; Thioredoxin reductase 1, cytoplasmic (Rattus norvegicus), O89049; further: nearly all actives have a fitted effect of over 65% in size
Target sequence (O89049 whole entry, looked up): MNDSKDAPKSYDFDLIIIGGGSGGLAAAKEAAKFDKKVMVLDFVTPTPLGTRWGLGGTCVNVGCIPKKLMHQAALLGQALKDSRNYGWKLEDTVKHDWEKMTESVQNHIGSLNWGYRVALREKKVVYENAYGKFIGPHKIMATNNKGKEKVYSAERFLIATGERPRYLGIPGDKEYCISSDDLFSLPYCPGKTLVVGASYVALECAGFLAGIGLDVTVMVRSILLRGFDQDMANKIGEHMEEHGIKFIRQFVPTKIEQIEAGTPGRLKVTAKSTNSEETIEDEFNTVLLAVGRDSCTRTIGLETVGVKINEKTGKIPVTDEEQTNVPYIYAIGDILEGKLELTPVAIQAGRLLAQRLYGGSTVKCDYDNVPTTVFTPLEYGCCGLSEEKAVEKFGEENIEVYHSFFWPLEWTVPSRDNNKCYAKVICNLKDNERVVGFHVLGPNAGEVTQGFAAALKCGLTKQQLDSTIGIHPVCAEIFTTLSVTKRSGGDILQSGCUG
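Rat TrxR1 (90 nM in the dispensed reagent) was pre-reduced with 400 uM NADPH for 5 min at room temperature, then incubated with compound for 15 min. After 400 uM selenite was added, NADPH fluorescence (Ex 340/Em 450 nm) was followed for 8 min.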
TrxR1 substrate: qHTS Assay for Substrates of Mammalian Selenoprotein Thioredoxin Reductase 1 (TrxR1): qHTS. Thioredoxin reductase 1, cytoplasmic (Rattus norvegicus), O89049. purified TrxR1 substrate turnover, NADPH consumption readout. Potency, µM (series often up to 114 µM). actives 0.01% (n = 390,000); further: nearly all actives have a fitted effect of over 50% in size
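Rat TrxR1, dispensed at 90 nM, was prereduced with 400 uM NADPH (final) for 5 min at ~22 deg C, then incubated with compound 15 min before 400 uM selenite. A first-read NADPH fluorescence drop versus no-compound background flagged substrates.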
GALK inh: qHTS Assay for Inhibitors of Human Galactokinase (GALK). actives 0.007% (n = 270,000). Purified GALK, Kinase-Glo residual ATP luminescence. P51570. Potency, µM (doses to about 57.5 µM), usual class: inhibitors
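ATP-depletion format; final 35 uM ATP, 100 uM D-galactose, 5 nM enzyme; pH 8.0 HEPES/Mg2+ buffer; 60 min RT; luminescence read 10 min after detection reagent.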
Numbers stand for hits; [ ] = another dose, or the depositor's remark. The list is not random: actives were taken first. Their share in the collection is about 5.9%. Unless noted, the call rests on the fitted dose curve; in most records, active means well fitted curve in the direction sought with a large enough effect; inconclusive means small, poorly fitted or top-dose-only effect, or another doubt; inactive means no such curve, though single readings can be large; an effect the other way counts as inactive or inconclusive.

What do the screens show for `O=C(CSc1ccc(-c2ccccn2)nn1)Nc1ccc(F)cc1F`?
Gal4-VP16 FLuc: inactive; RORgamma inh: inactive; rTrxR1 inhibitor: inactive; TrxR1 substrate: inactive; GALK inh: inactive

What do the screens show for `N#C/C(=N/Nc1ccccc1[N+](=O)[O-])C(N)=S`?
FBPA coupling cs: inactive; Gal4-VP16 FLuc: inactive; RORgamma inh: inactive; rTrxR1 inhibitor: inactive; TrxR1 substrate: inactive

How did O=C(CN1C(=O)S/C(=C\c2cccs2)C1=O)Nc1ccc(O)cc1C(=O)O do in these assays?
Gal4-VP16 FLuc: inconclusive; RORgamma inh: inactive; rTrxR1 inhibitor: inactive; TrxR1 substrate: inactive; GALK inh: inactive

Results for Cc1cc(N/N=C/c2ccccc2O)c2ccccc2n1 ?
FBPA coupling cs: inactive; Gal4-VP16 FLuc: inactive; RORgamma inh: inactive; rTrxR1 inhibitor: inactive; TrxR1 substrate: inactive; GALK inh: inactive

How did C/C(Cn1nnc([N+](=O)[O-])n1)=N\NC(=O)c1ccccc1 do in these assays?
FBPA coupling cs: -40; Gal4-VP16 FLuc: inconclusive; RORgamma inh: 10µM; rTrxR1 inhibitor: inconclusive; TrxR1 substrate: inactive; GALK inh: inactive

How did Cc1ccc(/C=N/Nc2nc(N3CCCCC3)nc(N3CCCCC3)n2)o1 do in these assays?
FBPA coupling cs: inactive; Gal4-VP16 FLuc: inconclusive; RORgamma inh: 8.91µM; rTrxR1 inhibitor: inactive; TrxR1 substrate: inactive; GALK inh: inactive

How did COCCNC(=O)c1c(N)n(-c2cccc(C)c2)c2nc3ccccc3nc12 do in these assays?
FBPA coupling cs: -38.1; Gal4-VP16 FLuc: inactive; RORgamma inh: inactive; rTrxR1 inhibitor: inactive; TrxR1 substrate: inactive; GALK inh: inactive

Results for O=C1/C(=C/c2ccc(N3CCOCC3)o2)SC(=Nc2ccccc2)N1CCc1c[nH]c2ccccc12 ?
FBPA coupling cs: inactive; Gal4-VP16 FLuc: 5.01µM; RORgamma inh: 3.16µM; rTrxR1 inhibitor: 10µM; TrxR1 substrate: inactive; GALK inh: inactive

Results for Cc1ccc([N+](=O)[O-])cc1S(=O)(=O)Nc1ccc(O)c(Sc2ncn[nH]2)c1 ?
Gal4-VP16 FLuc: inactive; RORgamma inh: inactive; rTrxR1 inhibitor: inactive; TrxR1 substrate: inactive; GALK inh: inactive

What do the screens show for `Oc1ccc(-c2nnc(SCC3CCCCC3)o2)cc1`?
FBPA coupling cs: inactive; Gal4-VP16 FLuc: 8.9µM; RORgamma inh: 3.2µM; rTrxR1 inhibitor: inactive; TrxR1 substrate: inactive; GALK inh: inactive

How did O=c1cc2ncc(-n3cc([N+](=O)[O-])cn3)cn2[nH]1 do in these assays?
FBPA coupling cs: inactive; Gal4-VP16 FLuc: inactive; RORgamma inh: inactive; rTrxR1 inhibitor: inactive; TrxR1 substrate: inactive; GALK inh: inactive

What do the screens show for `CCO[C@H]1OC(C(=O)N2CCN(Cc3ccccc3)CC2)=C[C@@H](c2coc3ccccc3c2=O)[C@@H]1CCCO`?
FBPA coupling cs: inactive; Gal4-VP16 FLuc: inactive; RORgamma inh: inactive; rTrxR1 inhibitor: inactive; TrxR1 substrate: inactive; GALK inh: inactive

Results for COCc1ccc(C(=O)NC2CCCc3c2cnn3-c2ccc(C)c(C)c2)o1 (stereo not drawn) ?
FBPA coupling cs: inactive; Gal4-VP16 FLuc: 11.2µM; RORgamma inh: inconclusive; rTrxR1 inhibitor: inactive; TrxR1 substrate: inactive; GALK inh: inactive

How did CCC(O)CNc1nc(SC)nc2sc3c(c12)CCN(C)C3 (stereo not drawn) do in these assays?
FBPA coupling cs: inactive; Gal4-VP16 FLuc: inactive; RORgamma inh: inactive; rTrxR1 inhibitor: inactive; TrxR1 substrate: inactive; GALK inh: inactive

What do the screens show for `Cc1nc(C(=O)NNC(=O)c2c(-c3c(Cl)cccc3Cl)noc2C)cs1`?
FBPA coupling cs: inactive; Gal4-VP16 FLuc: 8.9µM; RORgamma inh: 2.8µM; rTrxR1 inhibitor: inactive; TrxR1 substrate: inactive; GALK inh: inactive

Results for CCS(=O)(=O)NCc1ccc2[nH]c3c(c2c1)CCCC3 ?
FBPA coupling cs: -44.2; Gal4-VP16 FLuc: inactive; RORgamma inh: inactive; GALK inh: inactive

Results for Cc1ccc(NC(=S)NNC(=O)c2c(Cl)c(C)nn2C)cc1 ?
FBPA coupling cs: inactive; Gal4-VP16 FLuc: inconclusive; RORgamma inh: 3.98µM; rTrxR1 inhibitor: inactive; TrxR1 substrate: inactive; GALK inh: inactive

How did CCc1nnc(NC(=O)CN2CCN(c3nc(-c4ccccc4)cs3)CC2)s1 do in these assays?
FBPA coupling cs: inactive; Gal4-VP16 FLuc: inconclusive; RORgamma inh: 11µM; rTrxR1 inhibitor: inactive; TrxR1 substrate: inactive; GALK inh: inactive

How did CCc1nnc(NC(=O)c2cccc(S(=O)(=O)N(C)c3ccccc3)c2)s1 do in these assays?
FBPA coupling cs: inactive; Gal4-VP16 FLuc: inactive; RORgamma inh: inactive; rTrxR1 inhibitor: inactive; TrxR1 substrate: inactive; GALK inh: inactive

How did N#CC1(NC(=O)COC(=O)CN2C(=O)c3ccccc3C2=O)CCCCC1 do in these assays?
rTrxR1 inhibitor: inactive; TrxR1 substrate: inactive

How did COc1ccccc1N1C(=O)CC(N(O)c2ccccc2)C1=O (stereo not drawn) do in these assays?
FBPA coupling cs: inactive; Gal4-VP16 FLuc: inconclusive; RORgamma inh: inactive; rTrxR1 inhibitor: inactive; TrxR1 substrate: inactive

How did Nc1nc(-c2ccco2)cs1 do in these assays?
FBPA coupling cs: inactive; Gal4-VP16 FLuc: inactive; RORgamma inh: inactive; rTrxR1 inhibitor: inactive; TrxR1 substrate: inactive; GALK inh: inactive

Results for N#CC1=C2SCN(Cc3ccco3)CN2C(=O)CC1c1ccc(Cl)cc1 (stereo not drawn) ?
FBPA coupling cs: inactive; Gal4-VP16 FLuc: inconclusive; RORgamma inh: inconclusive; rTrxR1 inhibitor: inactive; TrxR1 substrate: inactive; GALK inh: inactive

How did O=C(N/N=C/c1ccc[nH]1)c1cc2ccccc2cc1O do in these assays?
FBPA coupling cs: inactive; Gal4-VP16 FLuc: inconclusive; RORgamma inh: 1.1µM; rTrxR1 inhibitor: inactive; TrxR1 substrate: inactive; GALK inh: inactive

How did CCn1ccnc1C(O)c1ccc(N(C)C)cc1 (stereo not drawn) do in these assays?
FBPA coupling cs: inactive; Gal4-VP16 FLuc: inactive; RORgamma inh: inactive; rTrxR1 inhibitor: 39.8µM; TrxR1 substrate: inactive; GALK inh: inactive

Results for CC1CC1C(=O)Nc1nc(-c2cccs2)c(-c2cccs2)s1 (stereo not drawn) ?
FBPA coupling cs: inactive; Gal4-VP16 FLuc: inactive; RORgamma inh: 10µM; rTrxR1 inhibitor: inactive; TrxR1 substrate: inactive; GALK inh: inactive

How did COC(=O)Cc1csc(NC(=O)CSc2nncn2C)n1 do in these assays?
rTrxR1 inhibitor: inactive; TrxR1 substrate: inactive

What do the screens show for `C(=C\c1ccco1)/C=N/n1cnnc1`?
FBPA coupling cs: -40; Gal4-VP16 FLuc: inactive; RORgamma inh: inactive; rTrxR1 inhibitor: 22µM; TrxR1 substrate: inactive; GALK inh: inactive

Results for COc1ccc(CNC(=O)CSc2nnc3nc(C)cc(C)n23)cc1OC ?
FBPA coupling cs: inactive; Gal4-VP16 FLuc: inactive; RORgamma inh: inactive; rTrxR1 inhibitor: inactive[11.4 µM]; TrxR1 substrate: inactive[11.4 µM]; GALK inh: inactive

Results for O=C(COC(=O)CNC(=O)c1ccccc1F)Nc1ccc2[nH]c(=O)[nH]c2c1 ?
rTrxR1 inhibitor: inactive; TrxR1 substrate: inactive

Bioassay records from PubChem.
